From PubChem
Only some compounds are listed: those with a hit (about 13% of all), similar ones and a draw of the others.
Cycloheximide cs = Cycloheximide Counterscreen for Small Molecule Inhibitors of Shiga Toxin; cell reporter, cycloheximide protein synthesis inhibition counterscreen; max response, %; 300,000 tested, 12% active; AID 2314, 2010; in the data active = max response mostly above about 13%, no sharp cut-off; inactive = mostly below about 14%; note: read at 38.3 µM for the half of the compounds with a filed dose; 0% is about no effect
FMDV inh = High Throughput Screening for Foot and Mouth Disease Virus Antivirals; FMDV antiviral cell-based qHTS; Potency, µM (doses to about 57.9 µM), for inactives: top-dose activity change, negative = inhibition, most hits filed as inhibitors; 410,000 tested, 1.2% active; AID 1159524, 2015; calls by dose curve; tested in HEK293T cells; note: read-out not given here; potency is the fitted concentration of half-maximal effect; % is set by controls: 0 for no effect and ±100 for the full control effect; nearly all actives have a fitted effect of over 45% in size
Lassa entry inh = qHTS for Inhibitors of binding or entry into cells for Lassa Virus; AID 540256, 2011; Potency, µM (highest dose often 37.9 µM), for the others: top-dose activity change, negative = inhibition, usual class: inhibitors; 300,000 tested, 1.2% active; Lassa virus pseudotype entry inhibition, cell reporter; calls by dose curve; tested in HEK293 cells; note: potency is the fitted concentration of half-maximal effect; % is set by controls: 0 for no effect and ±100 for the full control effect; nearly all actives have a fitted effect of over 50% in size
Shiga inhibitor = A qHTS for Small Molecule Inhibitors of Shiga Toxin; Vero cells, Shiga toxin protein synthesis inhibition reporter; inhibition, % at 38.7 µM; 290,000 tested, 9.2% active; AID 2315, 2010; in the data active = inhibition mostly above about 28%, no sharp cut-off; inactive = mostly below about 43%; note: 0% is about no effect
HCV inh = qHTS Assay for Inhibitors of Hepatitis C Virus (HCV); Potency, µM (titrated, usually from 41.8 µM), for inactives: at the top dose activity change, negative = inhibition, hits mostly inhibitors; Huh7.5.1 HCVcc-Cre infection, luciferase reporter, 44 h; 340,000 tested, 3.4% active; AID 651820, 2012; active = well fitted inhibition curve with a large enough effect; inconclusive = small, poorly fitted or top-dose-only effect, or another doubt; inactive = no such curve, though single readings can be large or run the other way; note: potency is the fitted concentration of half-maximal effect; % is set by controls: 0 for no effect and ±100 for the full control effect
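Compounds are dispensed onto cells plated 4 h earlier at 1,000 per well, with HCVcc-Cre virus (about 0.5 moi) added next. Following 44 h of culture, luminescent signal is measured for 15 sec after 15 min with substrate at room temperature.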
Marburg entry inh = qHTS for inhibitors of binding or entry into cells for Marburg Virus | 300,000 tested, 1.8% active | Potency, µM (series often up to 37.8 µM), inactives show top-dose activity change, negative = inhibition, usual class: inhibitors | Marburg virus pseudotyped entry inhibition, cell reporter | AID 540276, 2011; calls by dose curve; tested in HEK293 cells; note: potency is the fitted concentration of half-maximal effect; % is set by controls: 0 for no effect and ±100 for the full control effect
An asterisk follows results filed as active; [ ] = dose if it differs, or a comment.

COc1ccc(-n2c(C)c(C)c3c(NCCN(C)C)ncnc32)cc1 was read as Cycloheximide cs -2, FMDV inh -17%, Shiga inhibitor 1 and HCV inh -3%.
For Cc1ccccc1-c1nnc(-c2ccc(Cl)cc2)o1 the results were Cycloheximide cs 58*, FMDV inh 44%, Lassa entry inh inconclusive, Shiga inhibitor 104*, HCV inh -4% and Marburg entry inh inconclusive.
c1ccc(-c2cc(-c3nc(-c4cccnc4)no3)c3ccccc3n2)cc1 was read as Cycloheximide cs 0, Shiga inhibitor -6 and Marburg entry inh -3%.
For COC(=O)c1ccc(-c2cc(CC3(C(=O)OC)CCN(C(=O)OC(C)(C)C)CC3)on2)cc1 the results were Cycloheximide cs -3, FMDV inh inconclusive, Shiga inhibitor 7 and HCV inh 8%.
`O=C(NCc1ccccn1)c1coc(=O)c(Br)c1` gave Cycloheximide cs 1, FMDV inh 20µM*, Lassa entry inh -1%, Shiga inhibitor 10, HCV inh 13% and Marburg entry inh -13%.
Cc1ccc(SCC(=O)OC(C)C(=O)Nc2ccc(S(N)(=O)=O)cc2)cc1C (stereo unspecified) was read as FMDV inh 0%, Lassa entry inh -13%[46.1 µM], HCV inh 8% and Marburg entry inh inconclusive.
`CCOc1ccc(S(=O)(=O)NCCC(=O)N2CCN(Cc3ccccc3)CC2)cc1` gave FMDV inh -27%, Lassa entry inh -7%, HCV inh -6% and Marburg entry inh -28%.
Cc1nc(C(=O)N2CCc3c([nH]c4ccccc34)C2c2ccccn2)cs1 (stereo unspecified) was read as Cycloheximide cs 5, FMDV inh -2%, Lassa entry inh -29%[46.1 µM], Shiga inhibitor 80*, HCV inh inconclusive and Marburg entry inh -30%[46.1 µM].
Cc1oc(-c2cccc(Cl)c2)nc1CN1CCCC(C(=O)NCc2ccc(Cl)cc2)C1 (stereo unspecified) was read as FMDV inh inconclusive, Lassa entry inh 24%[46.1 µM] and Marburg entry inh 1%[46.1 µM].
CC(=O)c1cccc(NC(=O)c2ccc(OC3CSC3)cc2)c1 was read as Cycloheximide cs 21, FMDV inh -9%, Lassa entry inh 12%[46.1 µM], Shiga inhibitor 29, HCV inh inconclusive and Marburg entry inh inconclusive.
`Cn1c2ccccc2c2ncn(CCCN3CCOCC3)c(=O)c21` gave Cycloheximide cs 7, FMDV inh 7%, Lassa entry inh 24%, Shiga inhibitor 43, HCV inh inconclusive and Marburg entry inh 3%.
`Cc1nn(-c2ccccc2)c(Cl)c1/C=N/Nc1nncc(=O)[nH]1` gave Cycloheximide cs 12*, FMDV inh -19%, Shiga inhibitor 43 and HCV inh 4%.
For Cc1ccc(/C(N)=N/OC(=O)c2ccc(Cl)cc2Cl)cc1 the results were Cycloheximide cs 82*, FMDV inh -54%, Lassa entry inh inconclusive, Shiga inhibitor 92*, HCV inh inconclusive and Marburg entry inh 7.1µM*.
Screening CCCCn1c(=N)n(CC(O)COc2ccc(C)cc2)c2ccccc21 (stereo unspecified) returned Cycloheximide cs -5, FMDV inh inconclusive, Lassa entry inh inconclusive, Shiga inhibitor -12, HCV inh 11µM* and Marburg entry inh inconclusive.
For Cc1nn(-c2ccccc2)c(C)c1NC(=O)COC(=O)c1cc([N+](=O)[O-])ccc1NCCO the results were Cycloheximide cs -2, FMDV inh -26%, Lassa entry inh inconclusive, Shiga inhibitor -6, HCV inh 22µM* and Marburg entry inh inconclusive.
Screening Cc1cc(NC(=O)/C=C/c2ccccc2Cl)n(-c2nc3ccccc3[nH]2)n1 returned Cycloheximide cs 14*, FMDV inh -24%, Lassa entry inh inconclusive, Shiga inhibitor 1, HCV inh inconclusive and Marburg entry inh inconclusive.
For C=CCn1c(NCCc2ccccc2)nc2c1c(=O)n(C)c(=O)n2C the results were Cycloheximide cs 8, FMDV inh 25µM*, Lassa entry inh inconclusive, Shiga inhibitor 13, HCV inh inconclusive and Marburg entry inh inconclusive.
Screening O=C(NCc1csc(-c2cccs2)n1)c1cccc(Cl)c1 returned Cycloheximide cs 14*, FMDV inh 22%, Lassa entry inh inconclusive, Shiga inhibitor 54, HCV inh -12% and Marburg entry inh 15%[46.1 µM].
